Laboratory results reported in PubChem BioAssay AID651803 (National Center for Advancing Translational Sciences (NCATS), 2012).
Out of some 1,200 compounds screened, fewer than 10 were called active. Calls come from the whole dose curve; as a rule, active = well fitted curve in the direction sought with a large enough effect; inconclusive = small, poorly fitted or top-dose-only effect, or another doubt; inactive = no such curve, though single readings can be large or run the other way. The list is a sample of the results. Residues, ends and D or L forms follow the SMILES beside them.

What follows are compounds tested against Transcriptional regulator ERG (Homo sapiens) (UniProt P11308) (assay: qHTS for Small Molecule Inhibitors of the ERG Ets/DNA interaction: TR assay against cherry picks). Settings: ERG Ets domain-DNA fluorescence polarization, Texas red probe; series mostly up to 154 µM.
From the text: The Ets family of proteins is a family of ~30 conserved transcription factors defined by the presence of an ~85 amino acid domain referred to as the Ets domain, which mediates sequence-specific DNA binding to a core DNA element GGAA/T.The Ets family member ERG has been linked to several neoplasms. […] More extensive studies of the effects of over-expression of ERG in prostate cells have recently been carried out and have shown that over-expression of ERG results in increased invasion. […] We will carry out a high throughout screen to identify inhibitors of the interaction between ERG and DNA using a fluorescence polarization (FP) assay with a His-tagged ERG Ets domain and fluorescently-labeled DNA probes to develop small molecule inhibitors of this interaction as probes to test this hypothesis and lay the groundwork for the development of targeted therapies against ERG. This is the confirmation against the cherry picks in theprimary screening assay. NIH Molecular Libraries Probe Production Network [MLPCN] NIH Chemical Genomics Center [NCGC] Grant: NS066464 PI Name: John Bushweller, University of Virgina
1.5 ul of protein solution (1 uM ERG domain in 300mM KCl, 50mM Tris-HCl, 1mM EDTA, 1mM DTT, pH 7.5); 20 nl Control plate and compound library plate; 1.5 ul mixture of 5 nM Fluorescein-DNA and 100nM Texas-615-DNA solution in same buffer as above solution; measure fluorescence polarization sequentially for fluorescein (Excitation = 480 nm, Emission = 535s, 535p nm) and Texas red (Excitation = 555 nm, Emission = 632s, 632p nm).

Sequence of Transcriptional regulator ERG (Homo sapiens) (P11308 whole entry, looked up, the tested form may be a part): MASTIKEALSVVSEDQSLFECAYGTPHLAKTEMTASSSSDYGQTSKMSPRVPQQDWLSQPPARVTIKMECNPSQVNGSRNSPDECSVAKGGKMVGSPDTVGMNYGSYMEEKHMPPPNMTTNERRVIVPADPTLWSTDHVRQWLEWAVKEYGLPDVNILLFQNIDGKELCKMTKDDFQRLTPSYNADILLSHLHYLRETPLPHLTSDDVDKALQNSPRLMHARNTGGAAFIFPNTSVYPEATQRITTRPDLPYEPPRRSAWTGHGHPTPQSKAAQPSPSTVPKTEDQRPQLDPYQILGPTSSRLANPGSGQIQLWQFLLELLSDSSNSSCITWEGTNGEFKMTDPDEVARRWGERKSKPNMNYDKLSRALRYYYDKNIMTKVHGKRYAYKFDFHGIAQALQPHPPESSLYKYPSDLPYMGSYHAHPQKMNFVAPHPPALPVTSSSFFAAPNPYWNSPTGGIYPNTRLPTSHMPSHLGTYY

outcome, inactive:
Cc1ccccc1OCc1nnc(SCC(=O)Nc2ccc(N3CCOCC3)c(Cl)c2)n1C
O=C(O)c1cc(O)c2c(c1)[C@H]([C@H]1c3cc(C(=O)O)cc(O)c3C(=O)c3c(O[C@@H]4O[C@H](CO)[C@@H](O)[C@H](O)[C@H]4O)cccc31)c1cccc(OC3O[C@H](CO)[C@@H](O)[C@H](O)[C@H]3O)c1C2=O (some centres not stated)
COc1ccccc1CN(C)C(=O)C(NC(=O)Cc1cccc2ccccc12)C(C)C (configuration not stated)
O=C(CN1C=NS(=O)(=O)c2ccccc21)Nc1ccc(Br)cc1
Cc1ccc(S(=O)(=O)NCC(=O)N(CC(=O)NCC2CCCO2)c2cccc(F)c2)cc1 (configuration not stated)
Clc1ccc(SCc2nc3ccccc3[nH]2)cc1
CCc1n[nH]c(=S)n1/N=C/c1ccc(N(C)c2ccccc2)cc1
CNC(=O)c1cccc(-n2c(C)nc3cccnc32)c1C
Cc1ccc(/C=C2\SC(N3CCCCC3)=NC2=O)cc1
CCc1cccc(NC(=O)C2CCCN(S(=O)(=O)c3ccc4[nH]c(=O)ccc4c3)C2)c1 (configuration not stated)
COc1ccc(-c2ccc(SCC(=O)NCc3ccc4c(c3)OCO4)nn2)cc1OC
C=CCn1c(=O)[nH]c2cc(C(=O)N3CC=C(c4ccccc4)CC3)ccc2c1=O
COc1ccccc1CNC(=O)CCNC(=O)C1CCN(S(=O)(=O)c2ccccc2)CC1
Oc1ccc(Nc2ccc3ccccc3c2)cc1
Cc1ccc(OCC(=O)OCC(=O)c2ccccc2)cc1C
CC(C)N1CCC(N2CCN(Cc3cccc4nonc34)CC2CCO)CC1 (configuration not stated)
O=C(O)CNC(=O)/C(=C\c1ccc2c(c1)OCO2)NC(=O)c1ccc(Br)cc1
O=C(COc1coc(CN2CCCc3ccccc32)cc1=O)Nc1cccc([N+](=O)[O-])c1
COc1cccc(CC2(CO)CCN(S(=O)(=O)N(C)C)CC2)c1
CCOc1cc(C2c3c(oc4ccccc4c3=O)C(=O)N2Cc2ccc(OC)cc2)ccc1O (configuration not stated)
Cc1cccc(-c2oc3ccccc3c2-c2ccc3c(c2)OCO3)c1
Cc1ncc([N+](=O)[O-])n1CC(=O)N/N=C/c1ccc(F)cc1
Cc1ccc(C(=O)Nc2ccc(C(=O)N/N=C/c3c[nH]c4ccccc34)cc2)cc1
Cc1ccc(/C=C2\Sc3ccccc3C2=O)s1
COc1ccc([C@@H](NC(=O)OC(C)(C)C)C(=O)OC(C)(C)C)cc1
O=c1ccc(-c2ccc(S(=O)(=O)Nc3cccc(Br)c3)o2)n[nH]1
Nn1c(Cc2ccccc2)nc2sc3c(c2c1=O)CCC3
CCCN(CCC)Cc1c(C(=O)N/N=C/c2cccs2)nnn1-c1nonc1N
Cn1c(CNC(=O)CNC(=O)c2ccc(C(C)(C)C)cc2)cc(=O)n(C)c1=O
C/C(=N\Nc1ccc(C#N)cc1[N+](=O)[O-])c1ccc(C)o1
CC(=O)Nc1ccc(NC(=O)C(C)OC(=O)C2CCN(S(=O)(=O)c3ccc4c(c3)OCCO4)CC2)cc1 (configuration not stated)
CCS(=O)(=O)N1CCC(C(=O)OCC(=O)c2ccc(Br)cc2)CC1
Cn1c(SCC(=O)N2CCN(C(=O)c3ccco3)CC2)nnc1-c1ccc(NS(C)(=O)=O)cc1
CCOC(=O)N1CCC(NC(=O)Cc2ccccc2)CC1
CC(=O)NC(Cc1ccccc1)C(=O)NC(Cc1ccccc1)C(=O)O (stereo not drawn) (Ac-Phe-Phe-OH; configuration not given here)
COc1ccccc1C(=O)Nn1c(-c2cccs2)nc2ccccc2c1=O
Cc1c(OC(C(=O)O)c2ccccc2)ccc2c(-c3ccccc3)cc(=O)oc12 (configuration not stated)
COc1cc(C(=O)Cc2nc3ccccc3n2C)cc(OC)c1OC
CC(=O)Nc1ccc(NC(=O)Nc2ccc(C)cc2C)cc1
CCOc1ccc(N/C(SCc2cccc([N+](=O)[O-])c2)=C(/C#N)C(N)=O)cc1
CC(C)(C)SC(=O)CC1NS(=O)(=O)OC2CCCCC12 (configuration not stated)
Cc1cccn2c(=O)cc(COc3ccc(NC(=O)C(C)C)cc3)nc12
CCc1nnc2c(N3CCN(c4cccc(C(F)(F)F)c4)CC3)nc3ccccc3n12
COC(=O)c1ccc2c(=O)n(CCN3CCOCC3)c(SCC(=O)Nc3ccc(OC)cc3OC)nc2c1
COc1ccc(S(=O)(=O)N2CCc3ccccc32)cc1C(=O)N(CC(C)C)C1CCS(=O)(=O)C1 (configuration not stated)
FC(F)(F)COc1cc(-c2nnc(SCc3ccccc3)n2Cc2ccco2)cc(OCC(F)(F)F)n1
N/C(=N\c1nc2ccccc2o1)NC(=O)c1cccc(Br)c1
Cc1ccccc1OCC(=O)Nc1ccc2[nH]ncc2c1
CCN1CCN(CCCN(Cc2cccs2)C(=S)Nc2ccccc2C)CC1
Nc1ccc2nc3c(=O)n(CCc4ccccc4)c(=O)[nH]c3nc2c1
CCOC(=O)C1=C(C)N(C[C@@H]2CC[C@@H](Cc3ccc(-c4ccccc4)cc3)O2)C(=O)NC1c1ccc([N+](=O)[O-])cc1 (some centres not stated)
COc1cc(/C=C/C(=O)OCC(=O)NC(=O)NC2CCCCC2C)ccc1OC(F)F (configuration not stated)
O=S(=O)(NCCC1=CCCCC1)c1ccc(OC(F)(F)F)cc1
CCN1C(=O)CSc2ccc(C(=O)NC3CCCCC3)cc21
COc1ccc(C2(C(=O)Nc3ccc(OC)cc3OC)CCCC2)cc1
CC1COc2ccccc2N1S(=O)(=O)c1ccc(Cl)cc1 (configuration not stated)
CCOC(=O)C1CCN(C(=O)c2cccc(S(=O)(=O)N3CCCc4ccccc43)c2)CC1
O=C(Nc1cc2c(cc1Cl)-c1ccc([N+](=O)[O-])cc1C2=NO)C(F)(F)F
CC(C)C(C(=O)O)N1CCS(=O)(=O)CC1 (configuration not stated)
CCN(CC)c1ccc2cc(-c3nc(-c4cc(OC)c(OC)c(OC)c4)no3)c(=O)oc2c1
CCOC(=O)c1ccc(NC(=O)c2cn(-c3ccccc3)nc2-c2ccc(OC)c(OC)c2)cc1
CC(OC(=O)C1CCN(S(=O)(=O)c2ccccc2C(F)(F)F)CC1)C(=O)N(C)Cc1ccccc1 (configuration not stated)
